Among all 16,000 compounds or so, about 5,100 (32%) were called active. Another 25% or so got no clear call; they are omitted. Some of the results follow. Unmarked numbers belong to inactive results. Calls follow the shape of the dose curve; as a rule, active = well fitted curve in the direction sought with a large enough effect; inconclusive = small, poorly fitted or top-dose-only effect, or effect the other way; inactive = no such curve, though single readings can be large or run the other way.
target: Cytochrome P450 3A4 (Homo sapiens) (UniProt P08684); test: Cytochrome panel assay with activity outcomes; details: recombinant CYP, pro-luciferin dealkylation, luminescence, p450-cyp3a4; series mostly up to 57.1 µM; activity, negative = inhibition: at the top concentration
Sequence (P08684 whole entry, looked up): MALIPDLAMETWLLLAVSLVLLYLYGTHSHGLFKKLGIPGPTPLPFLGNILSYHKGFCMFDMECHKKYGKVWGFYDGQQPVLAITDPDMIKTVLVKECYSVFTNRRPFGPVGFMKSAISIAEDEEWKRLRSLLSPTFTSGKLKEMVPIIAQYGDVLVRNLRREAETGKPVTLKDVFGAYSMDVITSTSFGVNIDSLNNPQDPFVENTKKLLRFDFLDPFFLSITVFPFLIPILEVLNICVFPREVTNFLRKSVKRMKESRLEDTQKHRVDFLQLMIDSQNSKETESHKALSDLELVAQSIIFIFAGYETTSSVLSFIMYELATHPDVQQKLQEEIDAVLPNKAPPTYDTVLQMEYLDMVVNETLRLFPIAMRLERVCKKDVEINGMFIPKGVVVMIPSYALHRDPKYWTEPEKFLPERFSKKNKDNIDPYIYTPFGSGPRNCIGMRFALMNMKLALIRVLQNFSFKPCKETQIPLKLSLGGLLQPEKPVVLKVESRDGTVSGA
% is scaled to controls: 0 for no effect and ±100 for the full control effect.

SMILES | activity, negative = inhibition | AC50
NC([N-]/N=C/c1ccccn1)=[S]=[Fe].O=S(=O)(O)O | -4.8% [at 11.4 µM] | 
CCn1c(COc2ccc(C)cc2)nnc1SCc1ccc(C#N)cc1 |  | 2 µM (active)
CCC(C)NC(=O)c1ccccc1NC(=O)Nc1ccccc1 (centres undefined) | -20% | 
CCNc1ncc2nc(-c3ccc(F)cc3)c(=O)n(-c3ccccc3)c2n1 | -12.8% | 
CN(C)c1oc(-c2ccccc2)nc1C#N | -21.4% | 
CN(C)Cc1ccccc1-c1nc(NCc2ccccc2)c2ccccc2n1 |  | 12.6 µM (active)
CCOC(=O)C1=C(C)NC2=C(C(=O)C(C(=O)OCC)C(c3ccc(OC)cc3)C2)C1c1ccccn1 (centres undefined) | -13.7% [at 2.29 µM] | 
COc1ccc(CONS(=O)(=O)c2ccc(NC(C)=O)cc2)cc1Cl |  | 3.16 µM (active)
N#[N+]c1ccc(Nc2ccccc2)cc1 | -10.9% [at 11.4 µM] | 
COC(=O)C/C=C\[C@H](C)[C@@H](OC)c1ccccc1Br | -22.3% [at 11.4 µM] | 
CCNc1ncc2nc(C)c(=O)n(C3CC3)c2n1 |  | inactive
CCCCCCCCC(=O)N/N=C/c1ccccn1 | -18.3% | 
CCCCNC(=O)CSc1nc2cc(OC)c(OC)cc2c(=O)n1Cc1ccc(OC)cc1 |  | 2.82 µM (active)
O=C(c1cc(-c2ccc(Cl)cc2Cl)on1)N1CCN(C(=O)c2ccco2)CC1 | 13.8% | 
CCc1ccccc1NC(=O)c1ccc(-n2c(C)ccc2C)cc1 |  | 17.8 µM (active)
Cc1cc(C)c2c(N=NN(C)C)[nH]nc2n1 | -17.7% | 
CC(=O)OC[C@@H]1O[C@@H](O/N=C2/C[C@@H](O)[C@@H](O)[C@@H]3[C@@H]4C(=O)N(C[C@@H]5CCCO5)C(=O)[C@H]4CC[C@H]23)[C@H](OC(C)=O)[C@H](OC(C)=O)[C@@H]1OC(C)=O | -12.5% [at 11.4 µM] | 
O=c1cnc2cnc(Oc3ccccc3)nc2n1CCc1ccccc1 | -22.3% | 
Cc1ccc(OCC(=O)Nn2cnc3ccccc32)cc1 |  | 7.94 µM (active)
COc1ccc2[nH]cc(CCNc3cc(-c4ccc(C(=O)N(C)C)cc4)ncn3)c2c1 |  | 6.31 µM (active)
Cc1cccc(CNc2ncnc3ccc(-c4cccc(C#N)c4)cc23)c1 | -94.6% | 
CCCc1nnc(NC(=O)Cn2cnc3ccccc3c2=O)s1 | -10.1% | 
COc1cccc(CSCC(=O)O)c1 | -5.22% [at 11.4 µM] | 
CCCn1c(=O)c2[nH]c(-c3ccc(OCC(=O)NCCN)cc3)nc2n(CCC)c1=O |  | 2.51 µM (active)

SMILES | activity, negative = inhibition | AC50
CN(C)c1ncc2nc(-c3cccs3)c(=O)n(-c3ccccc3)c2n1 | -3.28% | 
O=[N+]([O-])c1cccc(-c2nc(-c3ccncc3)no2)c1 |  | 0.562 µM (active)
CCCCC(=O)Nc1cc(OCC)c(NC(=O)c2ccccc2[N+](=O)[O-])cc1OCC |  | 7.08 µM (active)
O=C(CCCN1C(=O)c2cccc3cccc(c23)C1=O)N1CCc2ccccc2C1 |  | 5.01 µM (active)
COc1ccc2[nH]cc(CCNc3cc(-c4cccnc4)ncn3)c2c1 |  | 3.98 µM (active)
CO[C@H]1COC(=O)C/C=C\[C@@H](C)COC(=O)[C@@H](C)NC(=O)C/C=C\[C@@H]1C | 14.4% [at 11.4 µM] | 
COc1cccc(NS(=O)(=O)c2ccc3[nH]cc(C(=O)NCCN4CCOCC4)c(=O)c3c2)c1 |  | 2.82 µM (active)
CCOC(=O)COc1c(OC)cc(Cl)cc1C1Nc2ccccc2C(=O)N1c1ccc(F)cc1 (centres undefined) | 1.4% | 
O=C1c2ccccc2C(=O)N1CCCSc1ccccc1 | -16.6% [at 11.4 µM] | 
CNC(=O)[C@H](C)[C@@H]1C[C@@]1(C)[C@@H](NC(=O)OCc1ccccc1)c1ccccc1 |  | 2.51 µM (active)
CC(C)CN(CC#N)CC(C)C | -19.3% [at 11.4 µM] | 
O=C(NCCc1ccccc1)c1noc2c1CCc1ccccc1-2 | -2.2% [at 2.29 µM] | 
COc1ccc([N+](=O)[O-])cc1COc1ccc2c(-c3ccccc3)cc(=O)oc2c1 | -22.6% | 
NC(=O)CC(c1ccccc1)c1ccco1 (centres undefined) | -3.81% | 
COc1ccc(/C=N/N(C(C)=O)c2nc(-c3ccc(C)cc3)cs2)cc1 | 3.8% | 
CCOc1cc(CNCCc2ccc(S(N)(=O)=O)cc2)cc(Cl)c1OCc1ccccc1 |  | 0.447 µM (active)
N#Cc1c(N)nc2c(c1-c1cccc(O)c1)CCCCCC2 |  | 4.47 µM (active)
CC(C)N=c1cc2n(-c3ccc(Cl)cc3)c3ccccc3nc-2cc1Nc1ccc(Cl)cc1 | -8.96% [at 25.6 µM] | 
O=C(CSc1ccccc1)Nc1ccc(NC(=O)c2ccco2)cc1 | -25.4% | 
CC(=O)OC[C@@H]1O[C@H](C/C=N\OC[C@@H](C)[C@H](OCc2ccccc2)C(C)C)C=C[C@@H]1OC(C)=O | -18.2% [at 11.4 µM] | 
Cn1c(SCC(=O)N2CCN(S(=O)(=O)c3ccccc3)CC2)nc2ccccc21 |  | 12.6 µM (active)
CCC(=O)c1ccc(OCC(O)CN(CCc2ccccc2)Cc2ccccc2)cc1 (centres undefined) | -6.18% | 
Cc1ccc(S(=O)(=O)c2c(C)nn(C(C)(C)C)c2OC(=O)c2cccs2)cc1 |  | 2.24 µM (active)
COC(=O)[C@H](CCSC)NC(=O)C/C=C\[C@@H](C)CO | -19.4% [at 11.4 µM] | 

SMILES | activity, negative = inhibition | AC50
COc1ccccc1CCn1c(=O)c(-c2ccc(F)c(F)c2)nc2cncnc21 |  | 3.16 µM (active)
CN(Cc1ccco1)c1nc(-c2cccc(C#N)c2)nc2ccccc12 |  | 12.6 µM (active)
CN(C)c1ncc2nc(-c3cc(F)cc(F)c3)c(=O)n(CCc3ccccc3)c2n1 | -13% | 
O=C(CCCc1ccccn1)c1ccccc1 | -27.1% [at 11.4 µM] | 
CCc1c(C)nc2ccc(Br)cc2c1Cl | 0.237% | 
O=C(O)Cc1cccnc1 | -12.2% [at 11.4 µM] | 
O=C(CCc1ccccc1)Nc1ncn[nH]1 |  | inactive
COc1cccc([C@@H]2Oc3ccc(OC)cc3C(=O)[C@H]2O)c1 |  | 3.98 µM (active)
Cc1c(NC(=S)N/N=C/c2ccc(O)cc2)c(=O)n(-c2ccccc2)n1C | -17.4% | 
CCCc1cc2c(cc1NC(=O)c1ccccc1Cl)OCO2 |  | 2.24 µM (active)
Cn1cccc1C(=O)N1CCC[C@@]2(CCN(c3cccc(-c4ccccc4)c3)C2)C1 |  | 7.94 µM (active)
CC(c1ccccc1C(O)c1ccccc1)N(C)C (centres undefined) | 16.7% | 
CN1CCCN(S(=O)(=O)c2ccc3c(c2)OCCO3)CC1 | 5.66% | 
Nc1ccc(Sc2cnn(-c3ccccc3)c(=O)c2Cl)cc1 |  | 8.91 µM (active)
Cc1cc(C)cc(NC(=O)N2CCCC2C(=O)Nc2ccc(-n3cnnn3)c(C)c2)c1 (centres undefined) |  | 5.01 µM (active)
Cc1cccc(NC(=S)NNC(=O)CC(C)O)c1C (centres undefined) | -9.46% | 
COc1cccc2cc3c(=O)oc4ccccc4c3nc12 | -6.03% [at 2.29 µM] | 
O=C(CSCC(=O)OCn1nnc2ccccc2c1=O)Nc1ccc(Cl)cc1 |  | 22.4 µM (active)
COC(=O)[C@H](Cc1ccccc1)NC(=O)[C@@H](C)CO | -44.5% [at 11.4 µM] | 
CN1CCN(C(=O)C(C(=O)c2ccc(F)cc2)n2ccccc2=O)CC1 (centres undefined) | -15.6% | 
COC(=O)c1cc(OC)c(OC)cc1NC(=O)CSc1ccc(C)cc1 |  | 1.58 µM (active)
Cc1ccc(N(CC(N)=O)C2SC(=O)N(Cc3cccc(C(=O)O)c3)C2=O)cc1 (centres undefined) | 22.1% | 
Cc1noc(C)c1-c1cc(Nc2ccccc2)ncn1 | -41.5% | 
Cc1ccc(NS(=O)(=O)c2ccc(OCC(=O)Nc3cccc([N+](=O)[O-])c3)c(C)c2)cc1 |  | 2 µM (active)

SMILES | activity, negative = inhibition | AC50
COc1ccc(-c2noc(C3CCCN(C(=O)c4ccccc4OC)C3)n2)cc1OC (centres undefined) |  | 5.01 µM (active)
N[C@H](CCC(=O)NCS(=O)(=O)O)C(=O)O | -6.84% | 
Cc1cccc(CNc2ncnc3ccc(-c4ccc(C(=O)N(C)C)cc4)cc23)c1 |  | 2 µM (active)
CC(C)=CCC/C(C)=C/CO/N=C1/[C@H]2O[C@@H]2[C@@H](O)[C@H]2[C@H]1CCn1c(=O)n(-c3ccccc3)c(=O)n12 | -17.8% [at 11.4 µM] | 
CCCCCCCCCn1cc(C(C)=O)c(=O)[nH]c1=O | -7.53% [at 2.29 µM] | 
O=C(CCCCCn1c(=O)[nH]c2ccsc2c1=O)NCc1ccc2c(c1)OCO2 |  | 0.631 µM (active)
Nc1nc(-c2cc(-c3cccc4ccccc34)nc(N)n2)cc(-c2cccc3ccccc23)n1 | 6.26% [at 11.4 µM] | 
COc1cc([C@@H](O)CO)ccc1OS(=O)(=O)O | 2.06% | 
O=C(NCCC1=CCCCC1)C1CCCN(c2nc3ccccc3o2)C1 (centres undefined) |  | 12.6 µM (active)
C=CCN(CC=C)C(=O)C(=O)c1cc(C)n(-c2ccc([N+](=O)[O-])cc2)c1C |  | 2.82 µM (active)
CC1CCCC(C)N1C(=O)c1ccccc1Nc1ccc(SC(F)F)cc1 (centres undefined) |  | 10 µM (active)
NS(=O)(=O)c1ccc(N=Nc2ccc(O)c(C(=O)O)c2)cc1 | -11.8% [at 11.4 µM] | 
NC(=O)c1ncn([C@@H]2O[C@@H](CO)[C@@H](O)[C@H]2O)c1O | -3.29% | 
COc1cccc(OC)c1/C(O)=C(\C#N)c1nc2ccccc2[nH]1 |  | 2 µM (active)
CCn1c(SCc2ccc(Cl)cc2Cl)nc2nc3c(cc2c1=O)CCCC3 |  | 8.91 µM (active)
O=C(CSc1ncnc2nc[nH]c12)c1ccccc1 | -16.5% [at 11.4 µM] | 
CN(C)C(=O)Oc1cccc([N+](C)(C)C)c1 | -1.98% [at 25.6 µM] | 
Cc1ccnc(NS(=O)(=O)c2ccc(NC(=O)C3CCCNC3=O)cc2)n1 (centres undefined) | -19.1% | 
O=C(Nc1ccccc1-c1nc2ccccc2[nH]1)c1ccc(S(=O)(=O)N2CCCCC2)cc1 | -23.2% [at 2.29 µM] | 
O=C(Nc1cccnc1)c1ccc(COc2cc(Cl)ccc2Cl)o1 |  | 4.47 µM (active)
C[C@@](N)(Cc1ccc(O)cc1)C(=O)O |  | inactive
O=C(Nc1ccccc1C(=O)O)c1ccc2ccccc2n1 | 23% | 

Source: PubChem BioAssay AID1851 (National Center for Advancing Translational Sciences (NCATS), 2009)
